The list is not random: actives were taken first. Their share in the collection is about 1.1%.
GalR3 antagonist: human GalR3 antagonism; inhibition, % at 3 µM; O60755; HEK293 GalR3-CNG cAMP membrane potential fluorescence; galR3 body fused to GalR1 C-terminus; AID 651719; 0.44% of 360,000 active;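 active means inhibition above the screen-wide average plus 3 SD, cut at about 13% in these data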;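 further: forskolin and galanin both at EC90 stimulate the cells; cAMP rise reported by CNG channel membrane potential dye signal; 0% = forskolin plus galanin with DMSO and 100% = forskolin alone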
Target sequence (O60755 1-299 limits assumed): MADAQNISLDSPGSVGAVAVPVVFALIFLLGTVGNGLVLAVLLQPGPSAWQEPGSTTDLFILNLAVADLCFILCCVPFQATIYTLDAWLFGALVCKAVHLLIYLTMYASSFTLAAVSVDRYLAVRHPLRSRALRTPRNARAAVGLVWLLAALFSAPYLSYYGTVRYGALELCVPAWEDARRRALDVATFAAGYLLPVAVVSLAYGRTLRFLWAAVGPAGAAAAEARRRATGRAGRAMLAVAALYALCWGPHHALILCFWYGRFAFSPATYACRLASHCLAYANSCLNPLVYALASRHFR
COUP-TFII inh: blocks human COUP-TFII nuclear receptor | P24468 | inhibition, % at 8.6 µM | HEK293T NGFI-A luciferase reporter, luminescence | 0.7% of 370,000 active;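 active means inhibition above a per-plate cutoff, mean inhibition of test wells between control levels plus 3 SD, cut at about 38% in these data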;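 further: cells cotransfected with COUP-TFII expression vector driving the NGFI-A reporter; 0% = median of COUP-TF2 test wells and 100% = reporter-only cells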
LRH-1 inv ag: suppresses constitutive activity of human LRH-1; 0.13% of 360,000 active; inhibition, % at 3.6 µM; HEK293T StAR-luciferase reporter, LRH-1 transfected, 24 h; O00482;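 active means inhibition above the mean inhibition of all tested compounds plus 3 SD, cut at about 73% in these data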;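 further: 0% = DMSO wells and 100% = reporter-only cells lacking LRH-1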
NCOA2 inhibitor: inhibits human steroid receptor coactivator 2; inhibition, % at 9 µM; HEK293 GAL4-SRC2 luciferase reporter, luminescence; 0.17% of 370,000 active; Q15596;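 active means inhibition above the mean inhibition of all tested compounds plus 3 SD, set per campaign, cut at about 52% in these data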;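 further: 0% = DMSO treated cells and 100% = cells given Gossypol at 36 µM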
NCOA1 inh: inhibits human SRC1 coactivator. Q15788. HEK293 GAL4-SRC1 luciferase reporter, luminescence. inhibition, % at 3.6 µM. 0.12% of 360,000 active. AID 588354;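 active means inhibition above the campaign mean plus 3 SD, with each screening campaign given its own cutoff, cut at about 60% in these data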;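 further: 0% = DMSO treated cells and 100% = gossypol at 36 µM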
NCOA3 inh: inhibits human SRC3 coactivator; Q9Y6Q9; HEK293 GAL4-SRC3 luciferase reporter, luminescence; inhibition, % at 3.6 µM; 0.17% of 360,000 active;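 active means inhibition above a per-campaign cutoff, the mean of all compounds plus 3 SD, cut at about 60% in these data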;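 further: 0% = DMSO-treated cells and 100% = gossypol-treated cells at 36 µM; higher means less SRC3-driven luciferase light from the GAL4 reporter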
GalR3 conf: GalR3 (human) antagonism, confirmation. AID 652245. 59% of 1,600 active. shares compounds with GalR3 antagonist. HEK293 GalR3 CNG cAMP biosensor, membrane potential fluorescence; galR3 fused to GalR1 carboxy tail; challenged with forskolin and galanin at EC90. inhibition, % at 3 µM;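 active means inhibition above the primary screen's cutoff, the mean inhibition of all screened compounds plus 3 SD, cut at about 13% in these data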;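 further: 0% = forskolin plus galanin and 100% = forskolin alone with DMSO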
CNG parental: parental cell agonism counter-screen for GalR3 antagonists; shares compounds with GalR3 antagonist; activation, % at 3 µM; 10% of 1,600 active; HEK293-CNG parental cells, cAMP membrane potential fluorescence; normalised: DMSO wells 0%, forskolin wells 100%; in the data active means activation above about 1.3%
VP16 Luc counter: VP16 inhibition counter-screen for COUP-TFII; 25% of 2,500 active; inhibition, % at 8.5 µM; shares compounds with COUP-TFII inh; HEK293 Gal4-VP16 luciferase reporter, luminescence; AID 687007; in the data active means inhibition above about 13%
COUP-TFII conf: confirmation of human COUP-TFII (NR2F2) inhibitors; shares compounds with COUP-TFII inh; HEK293 NGFI-A luciferase reporter, luminescence; inhibition, % at 8.5 µM; 45% of 2,500 active; AID 687008;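 active means mean inhibition over three repeats above a set limit taken from the earlier primary screen, cut at about 38% in these data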;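 further: 100% = cells given the luciferase reporter alone without the COUP-TF2 vector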
The depositor's hits bear a star.

For C=CCNC(=S)N/N=C/c1ccc(N(CC)Cc2ccccc2)cc1 the results were GalR3 antagonist -4, COUP-TFII inh 15, LRH-1 inv ag 42, NCOA2 inhibitor 6, NCOA1 inh 6 and NCOA3 inh 3.
c1csc(CNc2ncnc3sccc23)c1 was read as GalR3 antagonist 61*, COUP-TFII inh 63*, LRH-1 inv ag 41, NCOA2 inhibitor 15, NCOA1 inh 22, NCOA3 inh 26, GalR3 conf 88*, CNG parental 0, VP16 Luc counter 11 and COUP-TFII conf 46*.
Screening Cc1cc(=O)[nH]c2c(C)cc(S(=O)(=O)NCc3ccccc3)cc12 returned GalR3 antagonist 1, COUP-TFII inh -4, LRH-1 inv ag 3, NCOA2 inhibitor -2, NCOA1 inh -10 and NCOA3 inh 18.
For CCC[C@H]1[C@@H](OC(=O)Oc2ccc([N+](=O)[O-])cc2)CC[C@@]23CCCN2C(=O)CCC[C@@H]13 the results were COUP-TFII inh -11.
Screening O=C(Nc1ccc(S(=O)(=O)N2CCCC2)cc1)c1ccc(CN2CCOCC2)cc1 returned GalR3 antagonist 107*, COUP-TFII inh 63*, LRH-1 inv ag 33, NCOA2 inhibitor 24, NCOA1 inh 24, NCOA3 inh 29, GalR3 conf 64*, CNG parental 0, VP16 Luc counter 6 and COUP-TFII conf 48*.
For CCN1CCCC1CNCc1cc(OC)c(OC)c(OC)c1 (configuration not stated) the results were GalR3 antagonist -7, COUP-TFII inh 18, LRH-1 inv ag 11, NCOA2 inhibitor 0, NCOA1 inh 4 and NCOA3 inh -3.
O=C(NC(Nc1nc2ccc([N+](=O)[O-])cc2s1)(C(F)(F)F)C(F)(F)F)c1cccnc1 was read as GalR3 antagonist 52*, COUP-TFII inh 77*, LRH-1 inv ag 91*, NCOA2 inhibitor -29, NCOA1 inh 69*, NCOA3 inh 78*, GalR3 conf 85*, CNG parental 1, VP16 Luc counter 7 and COUP-TFII conf 70*.
CS(=O)(=O)N(CC(=O)NCCSc1ccccc1)c1ccc2c(c1)OCO2 was read as GalR3 antagonist -2, COUP-TFII inh 38*, LRH-1 inv ag -11, NCOA2 inhibitor 9, NCOA1 inh 13, NCOA3 inh -10, VP16 Luc counter -9 and COUP-TFII conf -7.
Screening C=CCN(CC#Cc1ccc(C(F)(F)F)cc1)Cc1ccc(OC)cc1OC returned COUP-TFII inh -1 and NCOA2 inhibitor 19.
`CCOc1ccc(Br)cc1/C(C)=N\NC1=NCCN1` gave GalR3 antagonist 65*, COUP-TFII inh 45*, LRH-1 inv ag 42, NCOA2 inhibitor 21, NCOA1 inh 9, NCOA3 inh 13, GalR3 conf 80*, CNG parental 4.9*, VP16 Luc counter 10 and COUP-TFII conf 30.
For Nc1[nH]c(C(=O)c2ccccc2)c(-c2cccc3ccccc23)c1C(=O)c1c(-c2ccccc2)[nH]c2ccccc12 the results were COUP-TFII inh 20.

High-throughput results deposited in PubChem by The Scripps Research Institute Molecular Screening Center.
